Assay outcomes (PubChem)
Many of the other results were omitted from the sample, so hits are more common in it than they were.
LmPK inh – LmPK (Leishmania mexicana) enzyme inhibition | Q27686 | purified LmPK, Kinase-Glo ATP luminescence, 1 h | Potency, µM (doses to about 57.5 µM), for inactives: at the highest dose activity change, negative = inhibition, usual class: inhibitors | 290,000 compounds, 0.37% hits; also: potency is read from the fitted curve at half-maximal effect; % is scaled to controls: 0 for no effect and ±100 for the full control effect
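Purified LmPK (0.1 nM) converted ADP (0.1 mM) to ATP with PEP (0.5 mM) in imidazole buffer pH 7.2 with KCl and MgCl2, 1 h at room temperature. ATP was read by Kinase-Glo luminescence; data normalized to uninhibited and no-enzyme controls.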
Giardia FBPA inh – Giardia lamblia aldolase inhibition | Potency, µM (highest dose often 59.6 µM), without a hit: at the top dose activity, negative = inhibition, actives largely listed as inhibitors | 290,000 compounds, 0.71% hits | purified Giardia FBPA; also: potency is read from the fitted curve at half-maximal effect; % is scaled to controls: 0 for no effect and ±100 for the full control effect; nearly all actives have a fitted effect of over 55% in size
Target sequence (A8B2U2 whole entry, looked up): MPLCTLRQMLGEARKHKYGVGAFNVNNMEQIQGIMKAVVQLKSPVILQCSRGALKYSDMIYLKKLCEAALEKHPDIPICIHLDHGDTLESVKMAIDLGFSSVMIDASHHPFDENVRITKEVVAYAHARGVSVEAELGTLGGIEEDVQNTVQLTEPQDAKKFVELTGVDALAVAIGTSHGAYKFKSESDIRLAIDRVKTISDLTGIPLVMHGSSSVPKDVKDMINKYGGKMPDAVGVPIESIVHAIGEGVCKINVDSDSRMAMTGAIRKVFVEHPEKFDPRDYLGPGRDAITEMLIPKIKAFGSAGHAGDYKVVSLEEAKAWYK
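Giardia FBPA (40 nM reagent) was preincubated 10 min at RT with compound (up to 57.5 uM final), then substrate plus GAPDH/TPI/NAD/arsenate coupling system with diaphorase/resazurin was added; resorufin fluorescence (525/598 nm) was read after 20 min.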
Shiga toxin inh – blocks Shiga toxin action in Vero cells; Vero cells, Shiga toxin protein synthesis inhibition reporter; inhibition, % at 38.7 µM; 290,000 compounds, 9.2% hits; AID 2315; in the data active = inhibition mostly above about 28%, no sharp cut-off; inactive = mostly below about 43%; also: 0% is about no effect
TbPYK inhibitor – blocks Trypanosoma brucei pyruvate kinase | Q57TT1 | TbPYK enzyme, Kinase-Glo Plus ATP luminescence, 45 min | Potency, µM (top dose mostly 76.8 µM), without a hit: at the top dose activity, negative = inhibition, usual class: inhibitors | 410,000 compounds, 0.12% hits | AID 624173; also: potency is read from the fitted curve at half-maximal effect; % is scaled to controls: 0 for no effect and ±100 for the full control effect; nearly all actives have a fitted effect of over 50% in size
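Activity of T. brucei pyruvate kinase was followed by Kinase-Glo Plus luminescence after the enzyme reacted 45 min at room temperature with 130 uM ADP (final) and substrate. Test compounds were added before ADP at multiple concentrations.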
CHX counter – counter-screen hit for Shiga toxin inhibitors, cycloheximide; AID 2314; cell reporter, cycloheximide protein synthesis inhibition counterscreen; max response, %; 300,000 compounds, 12% hits; in the data active = max response mostly above about 13%, no sharp cut-off; inactive = mostly below about 14%; also: read at 38.3 µM for the half of the compounds with a filed dose; 0% is about no effect
Sm TGR inh – inhibitors of Schistosoma mansoni thioredoxin glutathione reductase; purified TGR, DTNB reduction, TNB absorbance 405 nm; 360,000 compounds, 3% hits; Potency, µM (series often up to 114 µM), for inactives: top-dose activity change, negative = inhibition, usual class: inhibitors; also: potency is read from the fitted curve at half-maximal effect; % is scaled to controls: 0 for no effect and ±100 for the full control effect; nearly all actives have a fitted effect of over 60% in size
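Kinetic colorimetric format: TGR-catalysed, NADPH-driven DTNB reduction monitored via TNB absorbance. Enzyme dispensed at 20 nM; compound exposure 15 min at room temperature before reaction start.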
The depositor's hits bear a star; ? = inconclusive; . = no result given; [ ] = another dose, or the depositor's remark. Unless noted, calls follow the shape of the dose curve; as a rule, active = well fitted curve in the direction sought with a large enough effect; inconclusive = small, poorly fitted or top-dose-only effect, or another doubt; inactive = no such curve, though single readings can be large; an effect the other way counts as inactive or inconclusive.

SMILES	LmPK inh	Giardia FBPA inh	Shiga toxin inh	TbPYK inhibitor	CHX counter	Sm TGR inh
CCNc1ncc2nc(C)c(=O)n(CCOC)c2n1	.	1.3%	.	.	.	.
CCOC(=O)N1CCN(CCC(=O)Nc2cccc(F)c2)CC1	.	.	.	0.9%	.	8.2%
O=C(Nc1ncc2c(n1)-c1ccccc1CC2)c1ccccc1	-1.0%	-7.7%	62.9*	13.1%	20.0*	11.0%
Cn1cccc1/C=C(/C#N)c1ccc(F)cc1	0.1%	0.6%	37.5	-0.2%	26.4*	7.4%
Cc1ccc(S(=O)(=O)NC(=O)C2(C)CCN2C(=O)CCc2ccc(Cl)cc2Cl)nc1 (centres undefined)	.	.	.	-7.8%	.	.
Clc1ccc2c(N/N=C/c3ccccc3Br)ccnc2c1	-2.8%	-3.0%	10.9	0.3%	-2.8	-3.2%
Clc1ccc(-c2cc(CSc3ccccc3)on2)cc1	2.6%	-1.2%	132.1*	-0.8%	51.5*	-26.6%
Cc1cccc(OCC(=O)Oc2ccc(Cl)cc2)c1	.	.	.	0.2%	.	.
CN(C)/C=N/c1ncc(C(=O)c2ccc3ccccc3c2)s1	4.8%	-1.0%	31.9	-2.0%	33.4*	-29.4%
O=C(NC1CCCC1)c1ccc(CSc2nc3ccncc3n2Cc2ccccc2F)cc1	.	.	.	0.8%	.	8.0%
COc1ccc(-c2noc(CCCC(=O)NCc3ccco3)n2)cc1OC	4.1%	0.9%	1.6	-0.2%	0.7	39.8µM*
CCOC(=O)NC(N(O)c1cccc(Cl)c1)C(Cl)(Cl)Cl (centres undefined)	14.7%	-14.1%	20.5	-6.0%	20.4*	28.2µM*
COc1ccc(-c2c(-c3ccc4c(c3)OCO4)noc2C)cn1	-2.8%	0.1%	66.7*	7.5%	24.8*	6.9%
Cc1ccc(CCC(=O)Nc2ccc(C#N)cc2)o1	-9.7%	.	0.3	1.4%	-8.0	?
COc1cccc(-c2ccc(-c3noc(-c4cccs4)n3)c(OC)n2)c1	-0.4%	-5.3%	-24.3	-3.2%	-4.3	-8.3%
COC(=O)[C@H](C)NC(=O)C/C=C\[C@@H](C)[C@@H](CO)OC	.	2.8%[12.9 µM]	.	.	.	.
Cc1ccc2[nH]c3c(c2c1)CN(C(=O)CN1CCCCC1)CC3	6.6%	-1.9%	2.7	-2.4%	-2.9	-9.7%
CC(C)NCCCOc1ccc(Cl)cc1Br	-4.6%	?	36.4*	2.2%	30.8*	10.7%
C=C1CCN(C(CC(C)C)C(=O)NN2CCOCC2)S(=O)(=O)c2ccccc21 (centres undefined)	.	0.1%	7.4	.	-3.1	.
COc1ccc(CC(=O)Nc2c(C(=O)Nc3ccccc3F)oc3ccccc23)cc1	.	.	.	2.5%	.	2.2%
Oc1c(C(Nc2nccs2)c2ccc(C(F)(F)F)cc2)ccc2cccnc12 (centres undefined)	-0.4%	?	20.3	-1.5%	-2.1	-13.3%
O=c1c(-c2cc(F)cc(F)c2)nc2cnc(N3CCNCC3)nc2n1Cc1cccs1	.	1.1%	.	-4.7%	.	.
Cc1ccsc1C(=O)Nc1nccs1	?	?	60.3*	-4.2%	16.3*	12.7%
COc1ccc(-c2cc(C(=O)N3CCCC3)no2)cc1	-16.0%	6.6%	73.7*	-7.3%	25.0*	74.5%
CCn1nnc(NC(=S)NC(=O)c2ccc(-c3cccc(Cl)c3)o2)n1	1.2%	?	11.9	-11.2%	5.3	12.6µM*
SMILES	LmPK inh	Giardia FBPA inh	Shiga toxin inh	TbPYK inhibitor	CHX counter	Sm TGR inh
O=C(COC(=O)c1cc2ccccc2oc1=O)Nc1cccc(Br)c1	.	.	.	-6.0%	.	-9.4%
Cc1cccc(C)c1NC(=O)Cn1c(=O)n(Cc2ccco2)c(=O)c2ccc(C(=O)NC3CCCC3)cc21	.	.	.	-3.5%	.	8.5%
O=C(CC1N=C2c3ccccc3N=C(SCc3ccc(Cl)cc3)N2C1=O)NCc1ccco1 (centres undefined)	3.6%	-4.6%	24.4	0.8%	20.5*	-14.2%
Cc1ccc(-c2sc(-c3cccnc3)nc2CC(=O)O)cc1	-2.1%	6.7%	-17.1	-0.9%	-3.1	39.8µM*
CC(=O)N/N=c1\sc2ccccc2n1C	-5.2%	3.1%	29.0	0.5%	1.1	-9.4%
NS(=O)(=O)c1ccc(NNC(=O)c2ccccc2)cc1	4.0%	0.1%	-18.6	5.5%	-2.6	-13.8%
O=C(NNc1ccccn1)c1ccccc1CC[N+](=O)[O-]	5.9%	-14.1%	21.8	3.0%	14.2*	3.7%
COc1cccc(CNCc2ccco2)c1O	-6.7%	-27.3%	21.4	3.6%	4.4	-24.8%
COc1ccccc1CC(=O)O/N=C(\N)Cc1cccc2ccccc12	9.6%	5.3%	-8.1	6.5%	-3.9	9.7%
COc1ccc(NC(=O)c2cc3ccccn3n2)cc1	-6.1%	-26.1%	159.0	-2.4%	39.5*	0.2%
COc1cc(C(=O)NC2CCN(CC(=O)Nc3cccc(C)c3C)CC2)cc(OC)c1OC	-6.7%	-10.4%	1.7	-1.5%	-1.4	5.1%
COc1ccc(N2CC(NC(=O)/C=C\c3ccccc3)CC2=O)cc1 (centres undefined)	.	.	.	0.4%	.	-2.5%
COCCCNc1nc(NCc2ccccc2OC)c2cnn(C)c2n1	.	.	.	-0.2%	.	-14.6%
CC#CCN1c2ccccc2[C@]23C[C@@H](C(=O)OC)N(C(=O)COCc4ccccc4)C2=NC(C(=O)OC)=C(C(=O)OC)[C@H]13	-1.5%[11.5 µM]	-0.1%[12.9 µM]	.	.	.	.
CC(=O)Nc1nc(C)c(C(C)=O)s1	2.5%	3.3%	-14.4	?	-1.0	-8.0%
O=C(Cc1c[nH]c2ccccc12)Nc1nc2ccccc2[nH]1	1.8%	-8.1%	73.8*	-0.9%	26.1*	-10.3%
OC(COc1ccc2ccccc2c1Cl)CN1CCOCC1 (centres undefined)	5.6%	3.5%	104.8*	-1.5%	36.6*	-1.9%
Fc1ccccc1N1CCN(c2cnc3ccccc3n2)CC1	-2.8%	-7.5%	81.5*	2.9%	55.7*	-29.5%
CC(CC(=O)Nc1ccc2c(c1)OCO2)c1ccccc1 (centres undefined)	-0.3%	-0.8%	57.1	-2.1%	15.0*	-6.7%
COc1ccccc1-c1cc(C(=O)N2CCCCC2C)no1 (centres undefined)	.	.	.	3.1%	.	8.8%
CCCCOC(=O)Nc1ccc(N2CCOCC2)cc1	-1.8%	-5.9%	79.9*	8.5%	29.1*	5.0%
O=CN1CCc2c([nH]c3ccccc23)C1c1cccc2cccnc12 (centres undefined)	.	-1.9%	.	.	.	.
Cc1ccc(C)c(OCC(=O)N2CCc3ccccc3C2)c1	1.7%	3.5%	25.5	-14.9%	13.2*	2.5%
Cc1sc(NC(=O)CSC2=NCCS2)nc1-c1ccccc1	-1.6%	0.4%	-11.2	-1.5%	-2.9	-20.1%
Cc1cc(=S)cc(C)n1CCO	-1.3%	?	-5.8	2.6%	-1.9	14.1µM*
CC1CCc2sc(C(=O)NC(C)C3CCCO3)cc2C1 (centres undefined)	-9.3%	.	87.5*	-7.4%	39.5*	-20.0%
